# According to PubChem BioAssay (Tox21):
# Records with an inconclusive call do not appear. A call without a number means that no potency is given here. Unmarked numbers belong to inactive results. Activity calls are given as the source filed them. Calls follow the shape of the dose curve; as a rule, active = well fitted curve in the direction sought with a large enough effect in the repeat runs; inconclusive = weak or mixed curves; inactive = no such curve, though single readings can be large; an effect the other way counts as inactive or inconclusive.
# Key:
# [1] = qHTS RealTime-Glo MT Cell Viability Assay in HEK293 cells - 16 hour (AID 1224872); also: nearly all actives have a fitted effect of over 50% in size; also: potency is read from the fitted curve at half-maximal effect; as to activity change, negative = cytotoxicity: top concentration of the series differs between compounds
# Method in brief: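 Nonlytic real-time viability readout: viable cells convert prosubstrate to NanoLuc substrate, giving luminescence proportional to live cell number. HEK293, 600 cells/well, compound added after 5 h, continuous culture at 37 C.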
# [2] = A CellTox Green Cytotoxicity Assay to monitor cytotoxicity in HEK293 cells - 24 hour (AID 1224875); also: nearly all actives have a fitted effect of over 45% in size; also: potency is read from the fitted curve at half-maximal effect; as to activity change: series mostly up to about 77 µM
# Method in brief: (§1)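 HEK293 cells, 600/well, were preincubated 5 hours and then exposed to compounds at 37 C for up to 40 hours. A cell-impermeant cyanine dye staining dead-cell DNA was read by fluorescence at 0, 8, 16, 24, 32 and 40 h time points.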
# [3] = A CellTox Green Cytotoxicity Assay to monitor cytotoxicity in HepG2 cells - 16 hour (AID 1224876); also: nearly all actives have a fitted effect of over 45% in size
# Method in brief: (§2)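 HepG2 cells, 600/well, preincubated 5 h with CellTox Green dye, then exposed to Tox21 compounds in DMSO at 37 C for up to 40 h. Dead-cell DNA fluorescence read at the indicated time point.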
# [4] = qHTS RealTime-Glo MT Cell Viability Assay in HepG2 cells - 32 hour (AID 1224877); also: nearly all actives have a fitted effect of over 55% in size
# Method in brief: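 Luminescence read-out: viable HepG2 cells reduce a prosubstrate to a NanoLuc substrate, giving a signal proportional to live cell number. Reads taken at 0, 8, 16, 24, 32 and 40 h of compound exposure at 37 C.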
# [5] = A CellTox Green Cytotoxicity Assay to monitor cytotoxicity in HepG2 cells - 24 hour (AID 1224878); also: nearly all actives have a fitted effect of over 45% in size; also: potency is read from the fitted curve at half-maximal effect
# Method in brief: as §2
# [6] = A CellTox Green Cytotoxicity Assay to monitor cytotoxicity in HepG2 cells - 40 hour (AID 1224879); also: nearly all actives have a fitted effect of over 40% in size; also: potency is read from the fitted curve at half-maximal effect
# Method in brief: as §2
# [7] = qHTS RealTime-Glo MT Cell Viability Assay in HEK293 cells - 0 hour (AID 1224880); also: top concentration of the series differs between compounds; nearly all actives have a fitted effect of over 45% in size
# Method in brief: (§3)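 600 cells/well were plated with the nonlytic NanoLuc/prosubstrate reagent, pre-incubated 5 h, then given 23 nL of compound in DMSO. Incubation at 37 C for 40 h, with luminescence from viable-cell-reduced substrate read repeatedly from 0 h.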
# [8] = A CellTox Green Cytotoxicity Assay to monitor cytotoxicity in HEK293 cells - 32 hour (AID 1224881); also: nearly all actives have a fitted effect of over 40% in size; also: potency is read from the fitted curve at half-maximal effect
# Method in brief: as §1
# [9] = qHTS RealTime-Glo MT Cell Viability Assay in HEK293 cells - 40 hour (AID 1224874); conditions: RealTime-Glo luminescence; max response: hits give low values; also: nearly all actives have a fitted effect of over 50% in size; also: potency is read from the fitted curve at half-maximal effect
# Method in brief: as §3
# [10] = qHTS RealTime-Glo MT Cell Viability Assay in HepG2 cells - 8 hour (AID 1224873); also: nearly all actives have a fitted effect of over 55% in size
# Method in brief: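 HepG2 cells mixed with RealTime-Glo MT reagents (NanoLuc plus cell-permeant prosubstrate) were seeded at 600 cells/well, incubated 5 h at 37 C/5% CO2, then pinned with compounds in DMSO; nonlytic luminescence tracked viability during 40 h treatment.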
smiles,measurement,setting,value
C/C=C/c1ccc(OC)c(OC)c1,Potency,[1],inactive
same,Potency,[2],inactive
same,Potency,[3],inactive
same,Potency,[4],inactive
same,Potency,[5],inactive
same,Potency,[6],inactive
same,Potency,[7],inactive
same,Potency,[8],inactive
CCCCCCC(C)Nc1ccc(Nc2ccccc2)cc1 (centres undefined),Potency,[1],19.5 µM (active)
same,Potency,[9],21.9 µM (active)
same,Potency,[2],inactive
same,Potency,[3],inactive
same,Potency,[6],inactive
same,Potency,[8],inactive
CCOC(=O)COc1ccc(C)cc1,Potency,[1],inactive
same,max response,[9],0.285%
same,Potency,[2],inactive
same,Potency,[4],inactive
same,Potency,[5],inactive
same,Potency,[6],inactive
same,Potency,[7],inactive
COc1cc(C(C)C)c2c(c1)S(=O)(=O)N(COc1cc(=O)n3cccc(OCCN4CCCCC4)c3n1)C2=O,"activity change, negative = cytotoxicity",[1],3.24% [at 15.8 µM]
same,activity change,[2],"0.172% [at 15.8 µM, hits give high values]"
same,cytotoxicity increase,[3],19.8% [at 15.8 µM]
same,"activity change, negative = cytotoxic",[4],-2.94% [at 15.8 µM]
same,"activity change, negative = cytotoxicity",[7],-4.74% [at 15.8 µM]
same,cytotoxicity increase,[8],5.59% [at 15.8 µM]
CCCCCCC(C)OC(=O)COc1nc(F)c(Cl)c(N)c1Cl (centres undefined),Potency,[1],inactive
same,max response,[9],-20.4%
same,Potency,[2],inactive
same,Potency,[4],inactive
same,Potency,[7],inactive
COC(=O)C1=C(C)NC(C)=C(C(=O)OCCCN2CCC(c3ccccc3)(c3ccccc3)CC2)C1c1cccc([N+](=O)[O-])c1 (centres undefined),Potency,[1],9.52 µM (active)
same,Potency,[9],10.7 µM (active)
same,Potency,[2],inactive
same,Potency,[3],inactive
same,Potency,[7],inactive
same,Potency,[8],inactive
S=C(SSSSSSC(=S)N1CCCCC1)N1CCCCC1,Potency,[1],13.6 µM (active)
same,Potency,[9],0.192 µM (active)
same,cytotoxicity increase,[3],-6.85% [at 15.8 µM]
same,"activity change, negative = cytotoxic",[4],-24.5% [at 15.8 µM]
same,cytotoxicity,[5],-0.0697% [at 15.8 µM]
same,"activity change, negative = cytotoxicity",[7],-11.8% [at 15.8 µM]
CS(C)(=O)=O,Potency,[1],inactive
same,max response,[9],-3.02%
same,Potency,[3],inactive
same,Potency,[4],inactive
same,Potency,[5],inactive
same,Potency,[6],inactive
same,Potency,[7],inactive
Clc1ccc(C(Cn2ccnc2)OCc2ccsc2Cl)c(Cl)c1 (centres undefined),Potency,[1],15.1 µM (active)
same,Potency,[9],16.9 µM (active)
same,Potency,[2],inactive
same,Potency,[6],23.9 µM (active)
same,Potency,[7],inactive
NC1(c2ccc(-c3nc4ccn5c(=O)[nH]nc5c4cc3-c3ccccc3)cc2)CCC1,Potency,[1],6.01 µM (active)
same,Potency,[9],1.07 µM (active)
same,Potency,[6],26.8 µM (active)
same,Potency,[7],inactive
CCCCCCCC(=O)OCC,Potency,[1],inactive
same,max response,[9],-3.83%
same,Potency,[2],inactive
same,Potency,[4],inactive
same,Potency,[6],inactive
same,Potency,[7],inactive
same,Potency,[8],inactive
CC(O)C#CC(C)O (centres undefined),Potency,[7],inactive
same,Potency,[8],54.4 µM (active)
C=C1C(C)(C)[C@@]2(Cl)C(Cl)[C@]1(Cl)C(Cl)(Cl)C2(Cl)Cl (some centres undefined),Potency,[3],inactive
same,Potency,[5],48.1 µM (active)
same,Potency,[6],53.9 µM (active)
same,Potency,[7],inactive
C[C@@H]1CC[C@H]2C(C)(C)[C@H]3C[C@@]12CC[C@@]3(C)O,Potency,[10],inactive
same,max response,[9],-18.5%
same,Potency,[2],38.8 µM (active)
same,Potency,[4],inactive
same,Potency,[6],54.9 µM (active)
same,Potency,[7],inactive
same,Potency,[8],38.8 µM (active)
Nc1cc(Cl)c([N+](=O)[O-])cc1O,Potency,[10],inactive
same,Potency,[2],inactive
same,Potency,[5],inactive
same,Potency,[6],inactive
same,Potency,[7],inactive
same,Potency,[8],inactive
CCCC(CC)CCCCCCCN (centres undefined),Potency,[10],inactive
same,Potency,[9],56.3 µM (active)
same,Potency,[4],inactive
same,Potency,[8],44.7 µM (active)
CC(C)(C)c1cc(CCC(=O)NCCCCCCNC(=O)CCc2cc(C(C)(C)C)c(O)c(C(C)(C)C)c2)cc(C(C)(C)C)c1O,max response,[9],-24.8%
same,Potency,[2],inactive
same,Potency,[3],inactive
same,Potency,[5],inactive
same,Potency,[6],inactive
same,Potency,[7],inactive
same,Potency,[8],inactive
CC(C)C(=O)OCc1ccccc1,Potency,[10],inactive
same,max response,[9],18.1%
same,Potency,[4],inactive
Clc1ccccc1CN1CCc2sccc2C1,Potency,[10],inactive
same,max response,[9],-22.8%
same,Potency,[2],inactive
same,Potency,[4],inactive
same,Potency,[5],inactive
same,Potency,[6],inactive
same,Potency,[7],inactive
same,Potency,[8],inactive
Brc1ccccc1-c1ccccc1,Potency,[10],inactive
same,max response,[9],-2.43%
same,Potency,[4],inactive
same,Potency,[5],46.3 µM (active)
same,Potency,[6],1.84 µM (active)
same,Potency,[7],inactive
CN(Cc1cc(Br)cc(Br)c1N)C1CCCCC1,Potency,[10],inactive
same,Potency,[4],inactive
same,Potency,[5],21.3 µM (active)
same,Potency,[7],inactive
CCCCCCCC/C=C\CCCCCCCC(=O)OCCOC(=O)CCCCCCC/C=C\CCCCCCCC,max response,[9],-19.3%
same,Potency,[2],inactive
same,Potency,[3],inactive
same,Potency,[5],inactive
same,Potency,[6],inactive
CC1=C(/C=C/C(C)=C/C=C/C(C)=C\C=O)C(C)(C)CCC1,Potency,[10],inactive
same,Potency,[9],46.4 µM (active)
same,Potency,[3],inactive
same,Potency,[4],inactive
same,Potency,[5],inactive
same,Potency,[7],inactive
